Screening results as filed in PubChem BioAssay.
Marburg entry inh: blocks Marburg virus binding to or entry into cells | Marburg virus pseudotyped entry inhibition, cell reporter | Potency, µM (top dose mostly 37.8 µM), for the others: top-dose activity change, negative = inhibition, actives largely listed as inhibitors | 300,000 compounds, 1.8% hits; calls by dose curve; tested in HEK293 cells
HCV inh: inhibitors of hepatitis C virus infection; Huh7.5.1 HCVcc-Cre infection, luciferase reporter, 44 h; Potency, µM (top dose mostly 41.8 µM), without a hit: at the top dose activity change, negative = inhibition, most hits filed as inhibitors; 340,000 compounds, 3.4% hits
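1,000 cells/well; 4 h culture; + compound; + HCVcc-Cre (~0.5 moi); 44 h; luciferase substrate, RT 15 min; read 15 sec.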
Lassa entry inh: Lassa virus entry inhibition; Potency, µM (titrated, usually from 37.9 µM), for inactives: at the highest dose activity change, negative = inhibition, usual class: inhibitors; 300,000 compounds, 1.2% hits; Lassa virus pseudotype entry inhibition, cell reporter; calls by dose curve; tested in HEK293 cells; also: nearly all actives have a fitted effect of over 50% in size
RE007 growth inh: less growth of the S. pombe RE007 Vpr strain; Potency, µM (titrated, usually from 92.2 µM), for inactives: at the highest dose activity change, negative = less growth, hits mostly inhibitors; 360,000 compounds, 0.21% hits; AID 651644; S. pombe RE007 Vpr strain, BacTiter-Glo ATP luminescence, 24 h; active = well fitted falling curve with a large enough effect; inconclusive = small, poorly fitted or top-dose-only effect; inactive = no such curve, though single readings can be large or run the other way; also: nearly all actives have a fitted effect of over 50% in size
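Fission yeast strain RE007, carrying one chromosomally integrated HIV-1 vpr copy, was seeded at OD 0.01 in PMG+AL medium with 23 nL pinned compound. After 24 h at 30 °C and 99% humidity, viability was read by BacTiter-Glo luminescence.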
Sm TGR block: blocks Schistosoma mansoni thioredoxin glutathione reductase; Q962Y6; 360,000 compounds, 3% hits; purified TGR, DTNB reduction, TNB absorbance 405 nm; AID 485364; Potency, µM (titrated, usually from 114 µM), for inactives: at the top dose activity change, negative = inhibition, actives largely listed as inhibitors; also: nearly all actives have a fitted effect of over 60% in size
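First, TGR (20 nM dispensed) and NADPH were mixed with compound. Second, a 15 min room-temperature incubation followed. Third, further NADPH and then DTNB were added to start the reaction. Finally, TNB absorbance was monitored kinetically.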
FMDV inh: foot and mouth disease virus antiviral activity. FMDV antiviral cell-based qHTS. Potency, µM (series often up to 57.9 µM), for the others: top-dose activity change, negative = inhibition, actives largely listed as inhibitors. 410,000 compounds, 1.2% hits; calls by dose curve; tested in HEK293T cells; also: read-out not given here; nearly all actives have a fitted effect of over 45% in size
An asterisk follows results filed as active; ? = inconclusive; . = no result shown; [ ] = dose if it differs, or a comment. Most compounds without a hit are left out; they make up all but 7.2% or so of the library. Unless noted, calls follow the shape of the dose curve; as a rule, active = well fitted curve in the direction sought with a large enough effect; inconclusive = small, poorly fitted or top-dose-only effect, or another doubt; inactive = no such curve, though single readings can be large; an effect the other way counts as inactive or inconclusive. % is scaled to controls: 0 for no effect and ±100 for the full control effect; potency is read from the fitted curve at half-maximal effect.

SMILES	Marburg entry inh	HCV inh	Lassa entry inh	RE007 growth inh	Sm TGR block	FMDV inh
Fc1ccccc1CNc1ncnc2sccc12	?	2.2µM*	-28%[46.1 µM]	3%	-12%	?
Cc1ccc(C)c(S(=O)(=O)N2CCN(C(=O)Cc3ccsc3)CC2)c1	22%	.	-29%	4%	0%	4.5µM*
Cc1cn2c(=O)cc(COC(=O)c3ccc(NC(=O)C(C)Oc4ccccc4)cc3)nc2s1 (centres undefined)	.	.	?	.	5%	-7%
CC(=O)Nc1cc(C(=O)N2CCCC(C)C2)cc2ncn(CCc3ccccn3)c12 (centres undefined)	.	.	.	.	.	-4%
COc1ccccc1NC(=O)Cn1c(CCC(=O)O)ccc1-c1ccc(C)cc1	0%[46.1 µM]	4%	-10%[46.1 µM]	-1%	-24%	3%
COCC(=O)Nc1cc(C(=O)NC2CCCc3ccccc32)c2c(c1)nc(-c1ccncc1)n2C (centres undefined)	.	.	.	.	.	-8%
CCN1CCN(CCCNC(=O)Cn2nc(C)n3c(cc4c(OC)cccc43)c2=O)CC1	-4%[46.1 µM]	.	.	.	10%	-14%
Cn1cccc1Cc1nnc(SCC(=O)NCc2ccco2)n1-c1ccc(F)cc1	-18%	9%	-10%	-13%	45µM*	4%
CC(=O)N1CCc2cc(C(=O)CN3CCN(c4ccccn4)CC3)ccc21	0%[46.1 µM]	13%	?	-14%	35µM*	-9%
CCOC(=O)CSC1=NC(=O)CS1	-12%	?	-21%	-22%	32µM*	-18%
O=C(Nc1ccc(-c2nc3cccnc3s2)cc1)c1ccc(Br)o1	.	11µM*	.	25%	-14%	13%
Cc1ccccc1OCC(=O)Nc1ccc(S(=O)(=O)N2CCCC2)cc1	-10%[46.1 µM]	?	?	2%	-2%	-20%
Cc1ccc(Sc2ccc(N3CCCC(C(=O)Nc4ccc(Br)cc4)C3)nn2)cc1 (centres undefined)	-20%[46.1 µM]	.	1.1µM*	.	0%	3%
COc1cc(C)cc2oc(=O)c(CC(=O)NCCc3ccc(Cl)cc3)c(C)c12	4%[46.1 µM]	.	7%[46.1 µM]	.	1%	-10%
CC(=O)Oc1ccc(N2C(=O)C3C(C2=O)C2(C)C=CC3(C)O2)cc1 (centres undefined)	.	.	.	.	0.63µM*	.
CCOC(=O)CCN1C(=O)[C@@H]2[C@H]3[C@H](O)[C@H](O)CC(=NO[C@@H]4O[C@H](COC(C)=O)[C@@H](OC(C)=O)[C@H](OC(C)=O)[C@@H]4OC(C)=O)[C@H]3CC[C@H]2C1=O	-6%[14.2 µM]	.	.	.	.	.
c1ccc2c(N3CCNCC3)nc(-c3ccoc3)nc2c1	.	.	.	.	.	12%
COc1cccc(-n2ccnc2SCC(=O)Nc2nc3ccc(C)cc3s2)c1	.	.	-18%[46.1 µM]	.	-1%	?
Cc1ccccc1Nc1nn2c(=O)c3ccc(C(=O)NCC(C)c4ccccc4)cc3nc2s1 (centres undefined)	.	.	?	.	3%	0%
COC(=O)c1sc(NC(=O)c2ccoc2C)nc1C	23%	?	7%	-1%	1%	43%
COc1ccc(C(=O)CSc2nnc(CNc3ccc(C)cc3C)n2Cc2ccco2)cc1	-40%	6.3µM*	?	-6%	-16%	-18%
CCOC(=O)c1ccc(NC(=O)CC2NCCNC2=O)cc1 (centres undefined)	23%[46.1 µM]	-3%	?	7%	0%	9%
C#CCNC(=O)C1=C[C@@H](c2ccc(Br)cc2)C[C@@H](OCc2ccc(CO)cc2)O1	.	?	.	7%	45µM*	11%
COc1ccccc1C1CN(Cc2cn(C)nc2C)Cc2ccccc2O1 (centres undefined)	.	.	.	.	.	-11%
O=C(O)/C=C/c1ccc(S(=O)(=O)Nc2ccccc2C(=O)Nc2ccc(F)cc2)cc1	3%[46.1 µM]	27%	-10%[46.1 µM]	1%	45µM*	10%
CSc1cccc(NC(=S)N2CCC(N(C)C(C)C)CC2)c1	10%	0%	2%	12%	-29%	-8%
COc1ccc([C@H](CC(=O)O)NC(=O)OC(C)(C)C)cc1	6%	.	.	.	.	.
